Consider eight compounds from PubChem BioAssay (EPA / NIEHS).

For orientation: AC50 means the concentration giving half of the maximal activity seen.

Test [1] can be described thus: IUF_NPC1b_proliferation_BrdU_72hr: Leibniz Research Institute for Environmental Medicine (IUF) 72-hour Neural Progenitor Cell Bromodeoxyuridine (BrdU) Proliferation Assay (NPC1b) (AID 2284207). The procedure, abridged:
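hNPC spheres (primary, GW 16-19 fetal cortex), single sphere/well, EGF+FGF medium; 72 h compound, no renewal; BrdU pulse last 16 h; luminescent ELISA; activity vs DMSO baseline; growth-factor withdrawal as positive control.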

Test [2] is described as follows: IUF_NPC1a_proliferation_area_72hr: Leibniz Research Institute for Environmental Medicine (IUF) 72-hour Neural Progenitor Cell Proliferation Area Assay (NPC1a) (AID 2284208). The procedure, abridged: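 Spheres of 0.3 mm are plated singly in growth-factor medium and exposed from day 0. After three days at 37C and 5% CO2, sphere area is measured by phase contrast imaging, with activity referenced to DMSO.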

Test [3] is described as follows: IUF_NPC1_viability_72hr: Viability Assessment at 72 hours in the Leibniz Research Institute for Environmental Medicine (IUF) Neural Progenitor Cell Proliferation Assay (NPC1) (AID 2284209). The procedure, abridged:
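Each well receives one 0.3 mm progenitor sphere from fetal brain cortex; test chemical is added at plating and left three days. Viability comes from alamar blue fluorescence, multiplexed with LDH and BrdU readouts in the same well.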

A short description of test [4]: CCTE_Mundy_HCI_Cortical_NOG_NeuriteCount: CCTE's Neurite Outgrowth Assay in rat cortical cells for Neurite Count, Mundy Lab (AID 2284212).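 Further: cells fixed about two days after chemical exposure began.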 The method, boiled down:
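Neurite number per cell from high-content imaging of betaIII-tubulin immunostaining, with Hoechst nuclear counterstain.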

Test [5] is described as follows: CCTE_Mundy_HCI_Cortical_NOG_NeuriteLength: CCTE's Neurite Outgrowth Assay in rat cortical cells for Neurite Length, Mundy Lab (AID 2284213).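 On AC50: neurites imaged about 48 to 50 h after chemical exposure began.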 The procedure, abridged:
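Neurite length was read by high-content imaging of βIII-tubulin-labelled neurites in rat primary cortical cultures. Activity was fitted relative to DMSO.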

Test [6] can be described thus: TAMU_PeakParms_SingleDonor1434_Chronotropy: Texas A&M University (TAMU) 1.5-hr Human Induced Pluripotent Stem Cell (iPSC)-derived Cardiomyocytes Calcium (Ca+2) Flux Assay for Cardiotoxicity: Chronotropy (changes in peak frequency) (AID 2284217). Particulars: actives raise or lower the signal. The method, boiled down: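 Beat rate, as mean Ca2+-flux peak frequency, was read from donor 1434 iPSC cardiomyocytes 90 min after exposure to 0.2–100 uM test chemical (0.5% DMSO). Wells that stopped beating were excluded; EC05 from bidirectional DMSO-referenced fitting.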

Test [7] can be described thus: CCTE_Mundy_HCI_Cortical_Synap_Neur_Matur_NeuriteSpotCountPerNeuriteLength: CCTE's Synaptogenesis and Neurite Maturation Assay in rat cortical cells for Neurite Spot Count per Neurite Length, Mundy Lab (AID 2284210). The method, boiled down: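 Rat primary cortical cultures, glia arrested with AraC at DIV 5, were dosed with media change at DIV 7 and fixed at DIV 12. Synaptophysin puncta per MAP2-labelled neurite length were quantified by high-content imaging versus DMSO.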

A short description of test [8]: CCTE_Mundy_HCI_Cortical_Synap_Neur_Matur_BPCount: CCTE's Synaptogenesis and Neurite Maturation Assay in rat cortical cells for Branch Point Count, Mundy Lab (AID 2284211). The procedure, abridged:
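Branch point number is quantified by automated imaging of fluorescently labelled neurites and synapses in rat primary cortical neurons exposed from DIV 7 to DIV 12. Activity is analysed relative to DMSO negative control.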

Test [9] can be described thus: CCTE_Mundy_HCI_Cortical_Synap_Neur_Matur_NeuriteLength: CCTE's Synaptogenesis and Neurite Maturation Assay in rat cortical cells for Neurite Length, Mundy Lab (AID 2284214). The procedure, abridged:
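Neurite length in rat primary cortical cultures is imaged after MAP2, synaptophysin and Hoechst staining. Dosing starts DIV 7, ending DIV 12; DMSO serves as negative control and baseline.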

Test [10] is described as follows: CCTE_Mundy_HCI_Cortical_Synap_Neur_Matur_NeuriteSpotCountPerNeuron: CCTE's Synaptogenesis and Neurite Maturation Assay in rat cortical cells for Neurite Spot Count per Neuron Count, Mundy Lab (AID 2284215). The method, boiled down: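 Rat cortical primary cultures; AraC DIV 5 to arrest glia; dosing + media change DIV 7; fixed DIV 12. Anti-MAP2/anti-synaptophysin, Hoechst nuclei; HCI puncta count per neuron, positive fitting direction vs DMSO.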

A short description of test [11]: CCTE_Mundy_HCI_Cortical_Synap_Neur_Matur_SynapseCount: CCTE's Synaptogenesis and Neurite Maturation Assay in rat cortical cells for Synapse Count, Mundy Lab (AID 2284218). The procedure, abridged:
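Synapse count per neuron is measured in rat cortical neurons exposed to chemicals between DIV 7 and DIV 12, with glial growth arrested by AraC at DIV 5. Synaptophysin and MAP2 staining is imaged automatically; activity is fitted relative to DMSO.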

Test [12] can be described thus: CCTE_Mundy_HCI_Cortical_Synap_Neur_Matur_CellBodySpotCount: CCTE's Synaptogenesis and Neurite Maturation Assay in rat cortical cells for Cell Body Spot Count, Mundy Lab (AID 2284223). The method, boiled down:
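Rat cortical neurons; AraC @ DIV 5; dose + media change DIV 7; fix DIV 12; anti-MAP2/anti-synaptophysin IF, Hoechst; HCI count of soma synaptophysin puncta/neuron; DMSO = negative control.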

Test [13] in a line: CCTE_Mundy_HCI_hNP1_Pro_ResponderAvgInten: CCTE's Proliferation Assay in human neuroprogenitor cells, Mundy Lab (AID 2284224; active means hit-call score of the fitted dose curve at least 0.9, where 1 is the maximum;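 further: human neural progenitor cells hNP1 derived from WA09 embryonic stem cells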). The procedure, abridged:
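Human neuroprogenitors (hNP1, WA09 lineage) receive test chemical after 40 to 44 hours of attachment. A four-hour BrdU pulse begins twenty hours later, followed by fixation and high content imaging; signal is referenced to DMSO controls.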

Test [14] in a line: CCTE_Mundy_HCI_hN2_NOG_NeuriteCount: CCTE's Neurite Outgrowth Assay in human hN2 cells for Neurite Count, Mundy Lab (AID 2284219; active means hit-call score of the fitted dose curve at least 0.9, where 1 is the maximum). The method, boiled down: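 In this morphology assay, hNP1-derived neurons received test chemical 2 h post-plating and were fixed two days later in warm paraformaldehyde/sucrose containing Hoechst 33342. Neurites, labelled by rabbit anti-βIII-tubulin (1:800) and Alexa Fluor-488 (1:500), were counted automatically.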

Test [15] can be described thus: CCTE_Mundy_HCI_hN2_NOG_NeuriteLength: CCTE's Neurite Outgrowth Assay in human hN2 cells for Neurite Length, Mundy Lab (AID 2284220; active means hit-call score of the fitted dose curve at least 0.9, where 1 is the maximum). The method, boiled down:
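Using βIII-tubulin immunofluorescence and Hoechst nuclear counterstain, this component quantifies neurite length in hNP1-derived neurons.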

Test [16] in a line: CCTE_Mundy_HCI_hN2_NOG_NeuronCount: CCTE's Neurite Outgrowth Assay in human hN2 cells for Neuron Count, Mundy Lab (AID 2284221; active means hit-call score of the fitted dose curve at least 0.9, where 1 is the maximum). The method, boiled down:
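Read-out is the number of betaIII-tubulin-positive neurons imaged by automated high-content analysis, with DMSO as negative control.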

The nature of test [17]: BSK_BT_PBMCCytotoxicity: PBMC Cytotoxicity Assessment in the BioMAP Diversity Plus: BT Assay (AID 2284225).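 Further: PBMC viability measured by Alamar Blue dye reduction fluorescence.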 The conditions noted are these: primary human B cells with PBMC. The procedure, abridged: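 75,000 cells/well; cpd 1 h → SEB + TSST-1 (20 ng/mL final each) → 90 h → Alamar Blue 6 h → fluor. 546/580 nm. DMSO = neg. control/baseline.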
Read-out in test [18]: Secreted IgG (sIgG), gene 3500
As to the kind of experiment: BSK_BT_sIgG: BioMAP Diversity Plus: BT Assay for Secreted IgG (sIgG) Biomarker Activity (AID 2284226). The conditions noted are these: primary human B cells with PBMC. The method, boiled down:
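Secreted IgG from a human primary B cell–PBMC co-culture was measured by ELISA 24 hours after dosing, with DMSO defining baseline activity.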

Test [19] in a line: BSK_BT_Bcell_Proliferation: Viability Assessment in the BioMAP Diversity Plus: BT Assay for B cell Proliferation (AID 2284227). Particulars: primary human B cells with PBMC. The procedure, abridged:
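Human B cell/PBMC co-culture; test chemical added; 72 h; TCA fix (10%), 0.1% SRB stain, A560 for total protein as a proliferation read-out; positive-direction fit vs DMSO baseline.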

“And” between values parts separate entries of the source, which are not always exact repeats. Identical values can stand only once. Records with an inconclusive call do not appear. Where a structure was tested more than once in an assay, its records may differ in their call. The source made the active and inactive calls. How the source made its calls, unless noted: active means hit-call score of the fitted dose curve at least 0.9, where 1 is the maximum; inactive means score below 0.9.

With `C=C(C)[C@H]1Cc2c(ccc3c2O[C@@H]2COc4cc(OC)c(OC)cc4[C@@H]2C3=O)O1`, the AC50 was 0.0427 µM (active) in [1]; 756 nM (active) and 41.6 nM (active) in test [2]; 0.329 µM (active) in [3]; 53 nM (active) in [4]; 25.3 nM (active) in test [5]. The result in test [1], in [3] and in [6] was inactive.

In the case of `CCOP(=S)(OCC)Oc1cc(C)nc(C(C)C)n1`, the compound was classed as inactive in test [1], in test [2], in test [3], in test [7], in test [4] and in test [5]. The outcome in test [10], in test [11], in test [12] and in [13] was inactive. Besides, the concentration at half-maximal activity (AC50) in test [8] and in test [9] was 50 µM (active) in each case.

Regarding `CCOP(=O)(NC(C)C)Oc1ccc(SC)c(C)c1` (stereo unspecified), the AC50 in test [1] is 27.9 µM (active). The call in test [2], in test [3], in [7], in test [8], in test [4] and in test [5] was inactive. Further, the compound was classed as inactive in test [9], in [10], in test [11], in test [12] and in test [13].

On to `CCOP(=O)(SC(C)CC)N1CCSC1=O` (stereo unspecified), for which the outcome in test [7], in test [8], in [4], in [5], in test [9] and in [10] was inactive. Also, the compound was called inactive in [11], in [14], in test [15], in [16] and in [12].

For the compound `O=[N+]([O-])c1cc(C(F)(F)F)c(Cl)c([N+](=O)[O-])c1Nc1ncc(C(F)(F)F)cc1Cl`, the compound was called inactive in test [1]. In addition, the AC50 is 7.56 µM (active) in test [2]; 9.47 µM (active) in test [3]; 1.06 µM (active) in test [7]; 0.934 µM (active) in test [8]; 1440 nM (active) in test [4]; 800 nM (active) in test [5]. Moreover, the AC50 was 0.924 µM (active) in test [9]; 940 nM (active) in test [10]; 1.06 µM (active) in test [11]; 1.9 µM (active) in test [12]; 1.89 µM (active) in [13]; 4.22 µM (active) in test [17]. For the same compound, the figures for the AC50 in test [18] and in [19] were 0.282 µM (active) and 2.57 µM (active), respectively.

For `CCCSP(=O)(OCC)Oc1ccc(Br)cc1Cl` (stereo unspecified), the result in test [7], in test [8], in [4], in [5], in test [9] and in test [10] was inactive. The outcome in test [11], in test [16] and in test [12] was inactive.

As to `CC1=NNC(=O)N(/N=C/c2cccnc2)C1`, the compound was classed as inactive in test [1], in [2], in test [3], in [7], in test [8] and in [4]. The result in test [5], in test [9], in [10], in test [11] and in test [12] was inactive.

In the case of `CCCCSP(=O)(SCCCC)SCCCC`, the half-maximal activity concentration (AC50) in [1] was 87.2 µM (active); in test [7], 14 µM (active); in [8], 50 µM (active) and 14 µM (active); in [4], 77.8 µM (active) and 49.9 µM (active); in [5], 86.1 µM (active) and 75.3 µM (active); in test [9] it was 50 µM (active) and 14.2 µM (active). The half-maximal activity concentration (AC50) in test [10] was 66.3 µM (active) and 12.9 µM (active); in [11], 73.5 µM (active) and 15.5 µM (active); in test [12] it was 22.9 µM (active); in test [13] it was 50 µM (active) and 74.1 µM (active). For the same compound, the call in [2], in test [7] and in test [12] was inactive.
